From PubChem BioAssay (EPA / NIEHS) come the findings set out here.

“And” between values parts separate entries of the source, which are not always exact repeats. Equal entries are not always repeated. Results filed as inconclusive are left out. Some compounds were tested as several samples or in several runs, with calls that do not always agree. The source made the active and inactive calls. The calls were made as follows, unless noted: active = hit-call score of the fitted dose curve at least 0.9, where 1 is the maximum; inactive = score below 0.9.

As usually defined, the AC50 is the midpoint of the concentration-response curve, whichever way the signal moves.

Read-out in assay [1]: Monocyte Chemoattractant Protein-1 (MCP1), CCL2 (gene 6347)
Nature of the assay: BSK_LPS_MCP1: BioMAP Diversity Plus: LPS Assay for Monocyte Chemoattractant Protein-1 (MCP1) Biomarker Activity (AID 2283081).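 As to AC50: secreted MCP-1 protein quantified by ELISA in culture supernatant.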 The conditions noted are these: primary human HUVEC with PBMC; actives raise or lower the signal. The procedure, abridged:
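HUVEC plus PBMC co-culture (human primary cells, LPS system) exposed to test chemical for 24 h; MCP-1 measured by ELISA. Bidirectional curve fitting against DMSO baseline; parallel SRB total-protein staining flags overt cytotoxicity.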

Assay [2] is described as follows: BSK_LPS_PGE2: BioMAP Diversity Plus: LPS Assay for Prostaglandin E2 (PGE2) Biomarker Activity (AID 2283082). The conditions noted are these: primary human HUVEC with PBMC; actives raise or lower the signal. The procedure, abridged: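 Endpoint derived from bidirectional curve fitting versus DMSO of ELISA-measured PGE2 in LPS-stimulated human primary vascular co-culture (HUVEC with PBMC) harvested at 24 h.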

Read-out in assay [3]: Macrophage colony-stimulating factor (MCSF), CSF1 (gene 1435)
The assay can be described thus: BSK_LPS_MCSF: BioMAP Diversity Plus: LPS Assay for Macrophage colony-stimulating factor (MCSF) Biomarker Activity (AID 2283083). As to conditions: primary human HUVEC with PBMC; actives raise or lower the signal. The procedure, abridged: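 Human umbilical vein endothelial cells co-cultured with peripheral blood mononuclear cells were exposed to compound for 24 h. M-CSF levels were measured by ELISA, and bidirectional curve fitting used DMSO as the negative control and baseline.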

Read-out in assay [4]: Tissue Factor, F3 (gene 2152)
The assay can be described thus: BSK_LPS_TissueFactor: BioMAP Diversity Plus: LPS Assay for Tissue Factor Biomarker Activity (AID 2283084). The conditions noted are these: primary human HUVEC with PBMC; actives raise or lower the signal. A digest of the protocol:
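Human umbilical vein endothelial cells co-cultured with peripheral blood mononuclear cells were dosed and stimulated with LPS. Cell-surface CD142 was quantified by ELISA at 24 h. Activity was fitted bidirectionally against DMSO baseline.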

Read-out in assay [5]: Tumor necrosis factor (Homo sapiens) (UniProt P01375)
The assay can be described thus: BSK_LPS_TNFa: BioMAP Diversity Plus: LPS Assay for Tumour Necrosis Factor alpha (TNFa) Biomarker Activity (AID 2283085). The conditions noted are these: primary human HUVEC with PBMC; actives raise or lower the signal. The procedure, abridged: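 Primary human vascular co-culture of HUVEC and PBMC; TNFa ELISA 24 h after treatment, analysed as increase or decrease relative to DMSO control.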

Read-out in assay [6]: Vascular cell adhesion molecule 1 (VCAM1), VCAM1 (gene 7412)
The assay can be described thus: BSK_LPS_VCAM1: BioMAP Diversity Plus: LPS Assay for Vascular cell adhesion molecule 1 (VCAM1) Biomarker Activity (AID 2283086). The conditions noted are these: primary human HUVEC with PBMC; actives raise or lower the signal. The procedure, abridged: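 Primary human vascular co-culture (umbilical vein endothelium plus PBMC) stimulated with LPS received chemical; 24 h later VCAM-1 was read by ELISA. Overt cytotoxicity was assessed by sulforhodamine B staining of parallel cultures at the same time point.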

Read-out in assay [7]: CD38, CD38 (gene 952)
Nature of the assay: BSK_SAg_CD38: BioMAP Diversity Plus: SAg Assay for CD38 Biomarker Activity (AID 2283087). The conditions noted are these: primary human HUVEC with PBMC; actives raise or lower the signal. A digest of the protocol: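 Fluorescence ELISA of cell-surface CD38 served as the read-out, with either increase or decrease fitted against DMSO controls. Cells were a human umbilical vein endothelium plus PBMC co-culture under SEB/TSST-1 stimulation, measured 24 h after dosing.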

Read-out in assay [8]: CD40, CD40 (gene 958)
Nature of the assay: BSK_SAg_CD40: BioMAP Diversity Plus: SAg Assay for CD40 Biomarker Activity (AID 2283088). As to conditions: primary human HUVEC with PBMC; actives raise or lower the signal. The procedure, abridged:
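Human umbilical vein endothelial cells co-cultured with PBMC; CD40 levels measured by ELISA with fluorescence read-out 24 h after chemical dosing. Gain or loss of signal fitted bidirectionally against DMSO baseline.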

Read-out in assay [9]: CD69, CD69 (gene 969)
The assay can be described thus: BSK_SAg_CD69: BioMAP Diversity Plus: SAg Assay for CD69 Biomarker Activity (AID 2283089).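 As to AC50: cell surface CD69 protein quantified by ELISA with fluorescence detection.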 As to conditions: primary human HUVEC with PBMC; actives raise or lower the signal. A digest of the protocol:
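Values derive from bidirectional fitting relative to DMSO vehicle. Cells: umbilical vein endothelium plus peripheral blood mononuclear cells, treated 24 h before fluorescent ELISA for CD69.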

Read-out in assay [10]: Monocyte Chemoattractant Protein-1 (MCP1), CCL2 (gene 6347)
Nature of the assay: BSK_SAg_MCP1: BioMAP Diversity Plus: SAg Assay for Monocyte Chemoattractant Protein-1 (MCP1) Biomarker Activity (AID 2283090). The conditions noted are these: primary human HUVEC with PBMC; actives raise or lower the signal. The procedure, abridged: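 MCP-1 levels in the endothelial–PBMC SAg co-culture were quantified by ELISA at 24 h post-dosing; both increases and decreases versus DMSO scored. Cytotoxicity monitored by SRB total protein in parallel cultures.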

Read-out in assay [11]: E-selectin (Homo sapiens) (UniProt P16581)
Nature of the assay: BSK_SAg_Eselectin: BioMAP Diversity Plus: SAg Assay for Eselectin Biomarker Activity (AID 2283091). The conditions noted are these: primary human HUVEC with PBMC; actives raise or lower the signal. A digest of the protocol: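 HUVEC co-cultured with PBMC, compound dosed then read at 24 h; E-selectin measured by ELISA. Activity fitted bidirectionally against DMSO as negative control and baseline.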

Read-out in assay [12]: Monokine induced gamma interferon (MIG), CXCL9 (gene 4283)
The assay can be described thus: BSK_SAg_MIG: BioMAP Diversity Plus: SAg Assay for Monokine induced gamma interferon (MIG) Biomarker Activity (AID 2283092). The conditions noted are these: primary human HUVEC with PBMC; actives raise or lower the signal. The procedure, abridged: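 Values reflect bidirectional fitting of ELISA-measured MIG against DMSO vehicle, taken 24 h after dosing of a co-culture of human umbilical vein endothelial cells and peripheral blood mononuclear cells.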

The nature of assay [13]: BSK_SAg_PBMCCytotoxicity: PBMC Cytotoxicity Assessment in the BioMAP Diversity Plus: SAg Assay (AID 2283093).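 Also: PBMC viability measured as Alamar Blue reduction fluorescence at 546/580 nm; fitted both ways against DMSO so a hit may be loss or gain of signal.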 As to conditions: primary human HUVEC with PBMC. The procedure, abridged: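 Human umbilical vein endothelial cells co-cultured with PBMC; PBMC (75,000/well) pre-treated with compound 1 h, then activated with SEB and TSST-1 (20 ng/mL final each) for 90 h. Alamar Blue added 6 h, fluorescence 546/580 nm; bidirectional fit versus DMSO.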

Read-out in assay [14]: Interleukin-8 (IL8), CXCL8 (gene 3576)
Nature of the assay: BSK_SAg_IL8: BioMAP Diversity Plus: SAg Assay for Interleukin-8 (IL8) Biomarker Activity (AID 2283094). As to conditions: primary human HUVEC with PBMC; actives raise or lower the signal. A digest of the protocol:
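In this co-culture of human umbilical vein endothelium with peripheral blood mononuclear cells, IL-8 is assayed by ELISA at 24 h. DMSO serves as baseline for bidirectional curve fitting.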

Assay [15] can be described thus: BSK_SAg_Proliferation: Cell Proliferation Assessment in the BioMAP Diversity Plus: SAg Assay (AID 2283095).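 Also: relative cell number as total protein by SRB absorbance in sub-confluent culture.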 As to conditions: primary human HUVEC with PBMC. The procedure, abridged: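 Readout is SRB-stained protein (560 nm) in a primary human HUVEC and PBMC co-culture; sub-confluent cultures are read at 96 h. Activity is fitted bidirectionally using DMSO as baseline.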

Assay [16] can be described thus: BSK_SAg_SRB: Viability Assessment in the BioMAP Diversity Plus: SAg Assay (AID 2283096).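 Also: cells read one day after compound addition; hits may be either gain or loss of signal compared with DMSO.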 As to conditions: primary human HUVEC with PBMC. A digest of the protocol:
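Endothelial/PBMC primary human co-culture; compound 24 h; fix 10% TCA, stain 0.1% SRB, A560; protein content as cytotoxicity proxy; bidirectional curve fit, DMSO = baseline.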

Assay [17] addresses human CYP2D6, CYP2D6 (gene 1565) (UniProt P10635). The assay can be described thus: NVS_ADME_hCYP2D6: NovaScreen (NVS) CYP450-related Enzyme Activity (ADME) Assay for human CYP2D6 (AID 2283107; active = hit-call score of the fitted dose curve at least 0.9, where 1 is the maximum). The procedure, abridged: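 Cell-free assay using recombinant enzyme expressed in insect cells, with fluorescence-intensity readout of enzyme activity 1 hour after chemical dosing. Loss of signal versus acetonitrile negative control indicates inhibition. Primary screen ran in duplicate at 10 uM; actives were retested in concentration series.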

Assay [18] addresses human CYP2C9, CYP2C9 (gene 1559) (UniProt P11712). The assay can be described thus: NVS_ADME_hCYP2C9: NovaScreen (NVS) CYP450-related Enzyme Activity (ADME) Assay for human CYP2C9 (AID 2283108; active = hit-call score of the fitted dose curve at least 0.9, where 1 is the maximum). A digest of the protocol:
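Cell-free assay of recombinant human CYP2C9 produced in Sf9 cells, with enzyme activity read by fluorescence intensity 0.75 h after compound addition. Loss of signal versus an acetonitrile negative control indicates inhibition. Primary screen used 10 uM in duplicate; actives were retested in concentration series.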

Assay [19] concerns the target Cytochrome P450 3A4 (Homo sapiens) (UniProt P08684). Nature of the assay: NVS_ADME_hCYP3A4: NovaScreen (NVS) CYP450-related Enzyme Activity (ADME) Assay for human CYP3A4 (AID 2283110; active = hit-call score of the fitted dose curve at least 0.9, where 1 is the maximum). The procedure, abridged: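 Cell-free assay using insect-cell-expressed human CYP3A4 with a fluorogenic substrate; fluorescence intensity was read 0.33 hour after dosing. Loss of signal relative to acetonitrile vehicle indicated inhibition. Primary single-concentration screen at 10 uM, in duplicate, then concentration series.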

The target in assay [20] is Cytochrome P450 2C19 (Homo sapiens) (UniProt P33261). Nature of the assay: NVS_ADME_hCYP2C19: NovaScreen (NVS) CYP450-related Enzyme Activity (ADME) Assay for human CYP2C19 (AID 2283113; active = hit-call score of the fitted dose curve at least 0.9, where 1 is the maximum;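 also: potency for inhibition seen as loss of fluorescent signal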). The procedure, abridged: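 Cell-free assay of recombinant human CYP2C19 expressed in insect cells, with a fluorogenic substrate; fluorescence intensity read 1 hour after dosing. Loss of signal relative to acetonitrile negative control indicates inhibition. Primary screen at 10 uM in duplicate, then concentration series.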

Tumor necrosis factor (Homo sapiens), sequence (P01375 whole entry, looked up): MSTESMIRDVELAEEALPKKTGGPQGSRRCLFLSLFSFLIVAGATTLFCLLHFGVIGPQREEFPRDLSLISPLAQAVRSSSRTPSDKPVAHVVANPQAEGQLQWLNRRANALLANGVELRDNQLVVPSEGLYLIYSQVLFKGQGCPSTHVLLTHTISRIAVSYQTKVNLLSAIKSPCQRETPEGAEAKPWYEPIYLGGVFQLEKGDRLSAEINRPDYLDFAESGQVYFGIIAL
E-selectin (Homo sapiens), sequence (P16581 whole entry, looked up): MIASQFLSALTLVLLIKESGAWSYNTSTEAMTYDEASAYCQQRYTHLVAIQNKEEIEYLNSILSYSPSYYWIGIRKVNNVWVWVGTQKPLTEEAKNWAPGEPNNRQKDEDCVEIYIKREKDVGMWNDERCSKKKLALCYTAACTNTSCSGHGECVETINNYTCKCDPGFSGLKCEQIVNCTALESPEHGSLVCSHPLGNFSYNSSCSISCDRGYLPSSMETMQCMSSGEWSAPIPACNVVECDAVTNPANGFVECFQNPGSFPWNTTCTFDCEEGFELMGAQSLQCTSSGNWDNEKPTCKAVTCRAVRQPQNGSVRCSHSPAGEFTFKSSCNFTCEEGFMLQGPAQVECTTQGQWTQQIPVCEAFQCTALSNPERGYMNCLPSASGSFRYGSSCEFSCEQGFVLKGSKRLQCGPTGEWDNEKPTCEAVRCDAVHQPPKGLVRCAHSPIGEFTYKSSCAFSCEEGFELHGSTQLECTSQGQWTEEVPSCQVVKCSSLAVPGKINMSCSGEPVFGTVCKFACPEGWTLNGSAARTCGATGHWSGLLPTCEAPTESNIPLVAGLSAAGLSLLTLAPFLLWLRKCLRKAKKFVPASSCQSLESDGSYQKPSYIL
human CYP2D6, CYP2D6 (gene 1565), sequence (P10635 whole entry, looked up): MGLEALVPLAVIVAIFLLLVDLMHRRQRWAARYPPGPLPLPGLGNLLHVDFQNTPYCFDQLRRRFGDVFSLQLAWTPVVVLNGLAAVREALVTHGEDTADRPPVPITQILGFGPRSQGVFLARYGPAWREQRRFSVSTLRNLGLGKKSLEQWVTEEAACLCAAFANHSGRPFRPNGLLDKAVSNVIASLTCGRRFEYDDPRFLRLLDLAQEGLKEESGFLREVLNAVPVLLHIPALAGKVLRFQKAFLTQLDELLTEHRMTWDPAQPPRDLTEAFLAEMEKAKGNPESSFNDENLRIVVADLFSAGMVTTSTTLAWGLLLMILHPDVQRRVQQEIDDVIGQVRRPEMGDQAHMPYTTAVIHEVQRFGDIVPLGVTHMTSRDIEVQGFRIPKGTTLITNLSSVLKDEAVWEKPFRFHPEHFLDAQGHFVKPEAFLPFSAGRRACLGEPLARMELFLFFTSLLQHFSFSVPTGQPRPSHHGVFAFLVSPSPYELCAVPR
Cytochrome P450 3A4 (Homo sapiens), sequence (P08684 whole entry, looked up): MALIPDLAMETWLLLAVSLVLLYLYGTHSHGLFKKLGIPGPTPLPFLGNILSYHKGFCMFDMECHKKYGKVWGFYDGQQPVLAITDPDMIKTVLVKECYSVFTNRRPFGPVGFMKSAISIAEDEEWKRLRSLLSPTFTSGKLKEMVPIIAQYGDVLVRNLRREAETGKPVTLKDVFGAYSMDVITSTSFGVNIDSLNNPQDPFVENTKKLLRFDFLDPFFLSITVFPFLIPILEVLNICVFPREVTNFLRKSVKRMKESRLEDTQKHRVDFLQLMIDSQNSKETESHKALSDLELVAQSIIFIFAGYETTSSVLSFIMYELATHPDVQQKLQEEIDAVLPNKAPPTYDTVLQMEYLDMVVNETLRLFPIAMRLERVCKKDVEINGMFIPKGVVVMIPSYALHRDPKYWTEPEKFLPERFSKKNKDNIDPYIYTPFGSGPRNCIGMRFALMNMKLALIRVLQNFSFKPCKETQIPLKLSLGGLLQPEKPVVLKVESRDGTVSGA
human CYP2C9, CYP2C9 (gene 1559), sequence (P11712 whole entry, looked up): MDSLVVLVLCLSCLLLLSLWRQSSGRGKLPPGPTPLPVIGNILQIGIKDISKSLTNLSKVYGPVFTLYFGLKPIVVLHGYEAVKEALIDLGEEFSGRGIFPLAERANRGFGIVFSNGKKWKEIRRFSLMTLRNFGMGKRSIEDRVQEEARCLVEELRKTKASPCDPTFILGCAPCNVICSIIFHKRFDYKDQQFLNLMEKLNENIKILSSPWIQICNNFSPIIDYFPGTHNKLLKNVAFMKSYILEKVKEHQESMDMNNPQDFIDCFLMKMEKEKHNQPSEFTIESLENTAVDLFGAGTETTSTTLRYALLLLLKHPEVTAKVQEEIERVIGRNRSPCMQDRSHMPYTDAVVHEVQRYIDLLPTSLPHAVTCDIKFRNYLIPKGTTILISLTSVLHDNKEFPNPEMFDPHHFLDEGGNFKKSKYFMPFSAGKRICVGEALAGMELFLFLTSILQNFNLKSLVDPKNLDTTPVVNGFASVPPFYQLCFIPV

Turning to `O=C(O)C(F)(F)C(F)(F)C(F)(F)C(F)(F)C(F)(F)C(F)(F)C(F)(F)C(F)(F)C(F)(F)C(F)F`, the AC50 in [1] is 41.1 µM (active) and 44.3 µM (active); in [2], 42.6 µM (active) and 48.8 µM (active); in assay [6] it was 52.5 µM (active) and 46.9 µM (active); in assay [7], 48.3 µM (active) and 46.3 µM (active); in assay [8], 41.9 µM (active) and 44.6 µM (active); in [9] it was 37.6 µM (active) and 47.3 µM (active). The AC50 in assay [10] was 44.9 µM (active) and 46 µM (active); in assay [11] it was 54.2 µM (active); in assay [14], 41.6 µM (active) and 47.9 µM (active); in [15], 47.8 µM (active) and 54.6 µM (active); in assay [16] it was 47.3 µM (active) and 45.8 µM (active). Moreover, the result in assay [3], in assay [4], in [5], in [11], in assay [12] and in [13] was inactive.
Turning to `FC(F)(F)C(F)(F)C(F)(F)C(F)(F)C(F)(F)C(F)(F)C(F)(F)C(F)(F)F`, the result in assay [1], in assay [2], in assay [3], in [4], in [5] and in [6] was inactive. Moreover, the result in assay [7], in assay [8], in [9], in assay [10], in assay [11] and in assay [12] was inactive. In addition, the outcome in [13], in [14], in assay [15] and in assay [16] was inactive.
With `O=C(O)C(F)(OC(F)(F)C(F)(OC(F)(F)C(F)(OC(F)(F)C(F)(F)C(F)(F)F)C(F)(F)F)C(F)(F)F)C(F)(F)F` (centres undefined), the result in [1], in assay [2], in assay [3], in [4], in assay [5] and in assay [6] was inactive. For the same compound, the outcome in assay [8], in assay [9], in assay [10], in [11], in assay [12] and in assay [13] was inactive. Besides, the result in assay [14], in assay [15] and in [16] was inactive.
For `Nc1ccc([N+](=O)[O-])cc1O`, the result in assay [1], in [2], in [3], in assay [4], in assay [5] and in assay [6] was inactive. Further, the result in [8], in [9], in assay [10], in assay [11], in assay [12] and in [13] was inactive. For the same compound, the result in [14], in assay [15] and in assay [16] was inactive. For the same compound, the results for the AC50 in assay [17] and in assay [18] were 3.87 µM (active) and 3.74 µM (active), respectively.
Take `CCc1c(Br)c(Br)c(Br)c(Br)c1Br`: the outcome in assay [1], in assay [2], in [3], in [4], in [5] and in assay [6] was inactive. The result in assay [8], in [9], in [10], in [11], in assay [12] and in assay [13] was inactive. For the same compound, the result in assay [14], in assay [15] and in assay [16] was inactive.
In the case of `CC(=O)Nc1ccc(N=Nc2cc(C)ccc2O)cc1`, the outcome in assay [1], in [2], in assay [3], in assay [4], in [5] and in [8] was inactive. For the same compound, the outcome in assay [10], in assay [11], in assay [12], in assay [13], in assay [14] and in assay [16] was inactive. Moreover, the AC50 was 5.06 µM (active) in assay [6]; 7.17 µM (active) in assay [7]; 5.73 µM (active) in assay [9]; 11 µM (active) in [15]; 2.96 µM (active) in [17]; 5 µM (active) in assay [19]. The AC50 in assay [20] is 0.00307 µM (active).
